Results as given in PubChem BioAssay AID1159580 (chemical genetic matrix, 2015).
Values joined by “and” are separate entries in the source; they are usually repeats but may differ in a detail not shown here. Identical values can stand only once. Hit rate of the full screen: of about 5,500 compounds, about 2,000 (36%) were called active. About 18% were inconclusive and are not listed. No stated cut-off is given here; in the data, active means normalized growth mostly below about 0.91 (no sharp cut-off); inconclusive means no clear call, values can overlap the other calls; inactive means mostly above about 0.92. This is one part of the list.

Assay: chemical genetic growth profiling, strain panel (AID 1159580);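 further: tested at 20 µM; growth read once vehicle control cultures reached saturation at 30 °C; 1 = growth at the plate median or of vehicle wells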
Conditions: S. cerevisiae deletion strains, growth OD

Measured: normalized growth

C=Cc1c2[nH]c(c1C)C=c1[nH]c(c(C)c1C=C)=CC1N=C(C=c3[nH]c(c(C)c3CCC(=O)O)=C2)C(CCC(=O)O)=C1C (configuration not stated)
inactive: locus YAL013W, strain DEP1, stronger effect = lower value 0.975 | locus YAL021C, strain ccr4, stronger effect = lower value 0.954 | locus YAL026C, strain drs2, stronger effect = lower value 1.02 | locus YAL030W, strain snc1, stronger effect = lower value 1.03 | locus YBL061C, strain skt5, stronger effect = lower value 1.02 | locus YBR009C, strain hhf1, stronger effect = lower value 1.02 | locus YBR021W, strain FUR4, stronger effect = lower value 1.01 | locus YBR023C, strain chs3, stronger effect = lower value 1.01 | locus YBR171W, strain sec66, stronger effect = lower value 1.08 | locus YBR229C, strain ROT2, stronger effect = lower value 0.961 | locus YBR231C, strain swc5, stronger effect = lower value 1.02 | locus YBR279W, strain paf1, stronger effect = lower value 1.01 | locus YCL011C, strain gbp2, stronger effect = lower value 1.05 | locus YCL016C, strain dcc1, stronger effect = lower value 1 | locus YCL029C, strain bik1, stronger effect = lower value 0.979 | locus YCL061C, strain MRC1, stronger effect = lower value 1.03 | locus YCL069W, strain vba3, stronger effect = lower value 1.02 | locus YCR088W, strain abp1, stronger effect = lower value 1.04 | locus YDL005C, strain med2, stronger effect = lower value 1.01 | locus YDL035C, strain GPR1, stronger effect = lower value 0.975 | locus YDL040C, strain nat1, stronger effect = lower value 0.993 | locus YDL074C, strain BRE1, stronger effect = lower value 0.988 | locus YDL101C, strain DUN1, stronger effect = lower value 0.981 | locus YDL134C, strain PPH21, stronger effect = lower value 0.988 | locus YDL185W, strain tfp1, stronger effect = lower value 0.983 | locus YDL192W, strain arf1, stronger effect = lower value 0.976 | locus YDR001C, strain nth1, stronger effect = lower value 1.03 | locus YDR069C, strain doa4, stronger effect = lower value 1.06 | locus YDR101C, strain arx1, stronger effect = lower value 0.987 | locus YDR137W, strain rgp1, stronger effect = lower value 1 | locus YDR150W, strain NUM1, stronger effect = lower value 0.973 | locus YDR159W, strain sac3, stronger effect = lower value 1.03 | locus YDR162C, strain NBP2, stronger effect = lower value 0.96 | locus YDR195W, strain ref2 1.03 | locus YDR297W, strain sur2, stronger effect = lower value 1.01 | locus YDR318W, strain mcm21, stronger effect = lower value 0.989 | locus YDR334W, strain swr1, stronger effect = lower value 1.04 | locus YDR335W, strain msn5, stronger effect = lower value 1.01 | locus YDR388W, stronger effect = lower value 0.999 | locus YDR392W, strain spt3, stronger effect = lower value 0.909 | locus YDR502C, strain sam2, stronger effect = lower value 0.952 | locus YEL003W, strain gim4, stronger effect = lower value 1.05 | locus YEL037C, strain rad23, stronger effect = lower value 1.02 | locus YEL061C, strain CIN8 (second series), stronger effect = lower value 1.02 | locus YEL061C, strain CIN8, stronger effect = lower value 0.986 | locus YER015W, strain faa2, stronger effect = lower value 1.04 | locus YER016W, strain bim1, stronger effect = lower value 1.02 | locus YER110C, stronger effect = lower value 0.972 | locus YER111C, strain swi4, stronger effect = lower value 1.03 | locus YER155C, strain BEM2 (second series), stronger effect = lower value 1.07 | locus YER155C, strain BEM2, stronger effect = lower value 1 | locus YER167W, strain BCK2, stronger effect = lower value 0.982 | locus YFR010W, strain ubp6, stronger effect = lower value 1.04 | locus YGL078C, strain dbp3, stronger effect = lower value 1.02 | locus YGL086W, strain mad1, stronger effect = lower value 0.938 | locus YGL167C, strain pmr1, stronger effect = lower value 1.02 | locus YGL173C, strain kem1, stronger effect = lower value 1.02 | locus YGL227W, strain vid30, stronger effect = lower value 1.05 | locus YGL240W, strain doc1, stronger effect = lower value 0.977 | locus YGL248W, strain PDE1, stronger effect = lower value 0.995 | locus YGL253W, strain hxk2, stronger effect = lower value 0.988 | locus YGR078C, strain PAC10, stronger effect = lower value 0.994 | locus YGR135W, strain pre9, stronger effect = lower value 0.961 | locus YGR229C, strain SMI1, stronger effect = lower value 0.923 | locus YGR252W, strain gcn5, stronger effect = lower value 1.05 | locus YHR013C, strain ard1, stronger effect = lower value 0.975 | locus YHR027C, strain rpn1, stronger effect = lower value 1.06 | locus YHR030C, strain SLT2, stronger effect = lower value 1 and 1.03 | locus YHR079C, strain IRE1 (second series), stronger effect = lower value 0.99 | locus YHR079C, strain IRE1, stronger effect = lower value 1.07 | locus YHR094C, strain hxt1, stronger effect = lower value 0.996 | locus YHR129C, strain ARP1, stronger effect = lower value 0.995 | locus YHR142W, strain chs7, stronger effect = lower value 0.975 | locus YHR200W, strain rpn10, stronger effect = lower value 0.97 | locus YIL066C, strain RNR3, stronger effect = lower value 0.982 | locus YIL073C, strain SPO22, stronger effect = lower value 1.01 | locus YIL125W, strain kgd1, stronger effect = lower value 1.02 | locus YIR030C, strain dcg1, stronger effect = lower value 0.986 | locus YJL092W, strain hpr5, stronger effect = lower value 1.02 | locus YJL095W, strain BCK1 (second series), stronger effect = lower value 1.02 | locus YJL095W, strain BCK1, stronger effect = lower value 1.02 and 1.01 | locus YJL115W, strain asf1, stronger effect = lower value 1.02 | locus YJL129C, strain trk1, stronger effect = lower value 1.04 | locus YJL134W, strain LCB3, stronger effect = lower value 0.988 | locus YJL154C, strain vps35, stronger effect = lower value 1.02 | locus YJL164C, strain tpk1, stronger effect = lower value 0.968 | locus YJL166W, strain qcr8, stronger effect = lower value 0.945 | locus YJL168C, strain set2, stronger effect = lower value 0.996 | locus YJL187C, strain SWE1 (second series), stronger effect = lower value 1 | locus YJL187C, strain SWE1, stronger effect = lower value 1 | locus YJR043C, strain POL32, stronger effect = lower value 0.962 | locus YJR066W, strain TOR1, stronger effect = lower value 0.995
